Screening data from PubChem BioAssay.
C diff HTS: C. difficile growth inhibitors, primary screen, HTS; Clostridium difficile clinical isolate growth, OD600, 24 h; hits give low values; growth activity, negative = inhibition, % at 16 µg/mL (by protocol); 86,000 compounds, 0.25% hits;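 active = mean growth activity at or below -80% and every replicate also at or below -80%; inconclusive = mean at or below -80% but some replicate above -80%; inactive = mean growth activity above -80%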;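 also: 0% = DMSO wells and -100% = levofloxacin 16 µg/mL wells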
Pf Dd2 growth: P. falciparum Dd2 growth inhibitors, primary screen, SYBR Green fluorescence, single dose replicates | 72 h; hits give low values | activity change, % at 10 µM | 94,000 compounds, 2.3% hits; in the data active = activity change below about -80%; inconclusive = no clear call, values can overlap the other calls
Tcruzi prolif: T. cruzi intracellular proliferation inhibitors, primary screen, cell-based, beta-gal Tulahuen parasites, NIH3T3 host, luminescence; T. cruzi beta-gal in NIH3T3, GalScreen luminescence, 90 h; inhibition, % at 8.34 µM; 77,000 compounds, 5.9% hits;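 active = mean inhibition above about 93%, with at least 55% of replicates each passing it, limit read from the data, passing the limit was not always enough; inconclusive = only one of those two conditions holds; inactive = neither condition holds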
* marks the source's active call; other numbers are inactive results; ? = inconclusive; nt = no result shown; ! = not confirmed by another sample. The list is not random: actives were taken first. Their share in the collection is about 6.8%.

SMILES	C diff HTS	Pf Dd2 growth	Tcruzi prolif
CC(=O)N(C)C[C@H]1Oc2ncc(-c3cncnc3)cc2C(=O)N([C@@H](C)CO)C[C@@H]1C	-4	33	-25
COc1ccc2c3c([nH]c2c1)[C@@H](CO)N(C(=O)C1CCCCC1)CC31CN(C(=O)NC(C)C)C1	13	26	nt
C[C@@H]1CCCCO[C@@H](CN(C)C(=O)c2ccccc2)[C@H](C)CN([C@H](C)CO)C(=O)c2cc(NC(=O)Nc3cccc4ccccc34)ccc2O1	1	-19	102*
CN1CCN(C(=O)C[C@H]2CC[C@H]3[C@@H](COC[C@@H](O)CN3Cc3ccc4c(c3)OCO4)O2)CC1	nt	8	6
C[C@@H]1CN([C@@H](C)CO)C(=O)c2cc(NC(=O)Nc3cccc4ccccc34)ccc2O[C@@H](C)CCCCO[C@H]1CN(C)C(=O)c1ccccc1	-4	3	41
C[C@@H]1CN([C@H](C)CO)C(=O)c2cc(NC(=O)Cc3ccccc3)ccc2O[C@@H](C)CCCCO[C@H]1CN(C)Cc1ccc(Cl)c(Cl)c1	1	-84*	91
CC(C)NC(=O)Nc1ccc2c(c1)CC(=O)N([C@@H](C)CO)C[C@@H](C)[C@@H](CN(C)C(=O)Nc1ccc(C(F)(F)F)cc1)O2	1	8	nt
COc1ccc2c3c([nH]c2c1)[C@H](CO)N(C(=O)Nc1ccc(F)cc1)CC31CN(Cc2ccccc2OC)C1	nt	-54	nt
C[C@@H]1CN([C@@H](C)CO)S(=O)(=O)c2ccc(C#Cc3ccc(F)cc3)cc2O[C@@H]1CN(C)C(=O)NC1CCCCC1	0	28	82
Cc1ccc(S(=O)(=O)Nc2ccc3c(c2)C(=O)N([C@@H](C)CO)C[C@H](C)[C@@H](CN(C)S(=O)(=O)c2ccc(Cl)cc2)OCCCC[C@H](C)O3)cc1	-10	-86*	83
COc1ccc(NC(=O)N(C)C[C@H]2Oc3ccc(NC(=O)Cc4ccccc4)cc3C(=O)N([C@H](C)CO)C[C@H]2C)cc1	-2	6	-23
O=C(Nc1ccc(C(F)(F)F)cc1)N1[C@@H]2CNC[C@H]1C2c1ccc(/C=C/c2ccccc2)cc1 (stereo partly specified)	-103*!	?	nt
C[C@@H]1CN([C@@H](C)CO)C(=O)c2cc(NC(=O)CCC(F)(F)F)ccc2O[C@@H](C)CCCCO[C@H]1CN(C)C(=O)Nc1ccc(C(F)(F)F)cc1	8	-31	105
Cc1noc(C)c1C(=O)N(C)C[C@H]1OCc2ccccc2-c2c(n(C)c3ccccc23)C(=O)N([C@H](C)CO)C[C@@H]1C	0	16	19
N#Cc1cccc(-c2ccc(C3[C@@H]4CN(C(=O)C5CCCC5)C[C@H]3N4)cc2)c1 (stereo partly specified)	13	-69	nt
C[C@H](CO)N1C[C@H](C)[C@@H](CN(C)Cc2ccc3c(c2)OCO3)Oc2ccc(NS(=O)(=O)c3ccccc3)cc2C1=O	nt	30	-3
CO[C@@H]1CN(C)C(=O)c2ccc(NC(=O)Nc3cccc(Cl)c3)cc2OC[C@H](C)NC[C@@H]1C	nt	-26	14
CO[C@@H]1CN(C)C(=O)c2ccc(NC(C)=O)cc2OC[C@H](C)N(C(=O)c2ccccc2)C[C@H]1C	-3	25	-3
Cc1ccc(S(=O)(=O)Nc2ccc3c(c2)C(=O)N([C@@H](C)CO)C[C@H](C)[C@H](CN(C)C(=O)C2CCCCC2)OCCCC[C@@H](C)O3)cc1	-7	-24	70
COc1ccc2c3c(n(C)c2c1)[C@@H](CO)N(C(=O)C1CCC1)CC31CN(C(=O)Nc2cccc(F)c2)C1	7	-87*	nt
C/C=C/c1ccc([C@@H]2[C@@H](CNC(=O)c3ccncc3)N(C(=O)CC)[C@H]2CO)cc1	-10	-3	65
O=C(Nc1ccc(Cl)cc1)N1[C@@H]2CNC[C@H]1C2c1ccc(/C=C/c2ccccc2)cc1 (stereo partly specified)	-98*	-40	nt
Cc1ccc(-c2ccc3c(c2)O[C@H](CN(C)Cc2cncnc2)[C@@H](C)CN([C@@H](C)CO)S3(=O)=O)cc1	0	-11	nt
C[C@H]1CN([C@@H](C)CO)S(=O)(=O)c2ccc(C#Cc3ccccc3)cc2O[C@H]1CN(C)C(=O)Cc1ccccn1	-3	-86*	69
C[C@@H]1CCCCO[C@@H](CN(C)Cc2ccc3c(c2)OCO3)[C@@H](C)CN([C@H](C)CO)C(=O)c2cc(NC(=O)Nc3ccc4c(c3)OCO4)ccc2O1	nt	4	41
SMILES	C diff HTS	Pf Dd2 growth	Tcruzi prolif
Cc1cccc(S(=O)(=O)N2C[C@@H](O)COC[C@@H]3O[C@@H](CC(=O)NCc4ccc5c(c4)OCO5)CC[C@H]32)c1	nt	-6	22
CC=Cc1ccc2n(c1=O)C[C@@H]1[C@@H](CO)[C@H](C(=O)NCC)N(C(=O)CC3CC3)[C@H]21 (mixture of isomers)	-8	nt	-31
N#C[C@@H]1[C@H](c2ccccc2)[C@@H](CO)N1C(=O)C1CCCC1	-11	17	33
O=C(c1ccccc1F)N1C[C@H]2[C@@H](c3ccccc31)[C@H](CO)N2C(=O)C1CCCC1	11	18	51
O=C(C[C@@H]1C[C@@H]2c3cc(NC(=O)C4CCOCC4)ccc3O[C@@H]2[C@H](CO)O1)NCc1ccccc1	0	-18	-43
C[C@@H]1CN([C@H](C)CO)C(=O)c2cc(NC(=O)Nc3ccccc3)ccc2O[C@@H](C)CCCCO[C@H]1CN(C)Cc1ccc(C(=O)O)cc1	-2	14	43
C[C@@H]1CCCCO[C@@H](CN(C)C(=O)CCC(F)(F)F)[C@@H](C)CN([C@@H](C)CO)C(=O)c2cc(NC(=O)Nc3ccc4c(c3)OCO4)ccc2O1	4	-11	-2
COc1ccc2c3c(n(C)c2c1)[C@H](CO)N(Cc1ccccc1F)CC31CN(C(=O)C2CCCC2)C1	5	-12	nt
COc1ccc(NC(=O)Nc2ccc3c(c2)C(=O)N([C@H](C)CO)C[C@@H](C)[C@@H](CN(C)C(=O)Nc2ccc4c(c2)OCO4)OCCCC[C@@H](C)O3)cc1	10	-90*	69
COCC#Cc1ccc2c(c1)O[C@H](CN(C)C(=O)c1ccccc1F)[C@@H](C)CN([C@H](C)CO)S2(=O)=O	nt	-15	0
COc1ccc(C#Cc2ccc3c(c2)[C@H]2[C@H](CCN2Cc2nccs2)[C@H](CO)N3)cc1	30	-85*	nt
C[C@@H]1CCCCO[C@@H](CN(C)Cc2ccc(Cl)c(Cl)c2)[C@@H](C)CN([C@H](C)CO)C(=O)c2cc(NC(=O)CCCCCC(=O)Nc3ccccc3N)ccc2O1	-13	-67	nt
N#Cc1ccc(-c2ccc(C3[C@@H]4CN(C(=O)C5CCCCC5)C[C@H]3N4)cc2)cc1 (stereo partly specified)	-8	-88*!	nt
CC(C)CC#Cc1ccc([C@H]2[C@H](CO)N3CCCCN(C(=O)Nc4ccccc4)C[C@@H]23)cc1	-98*	-47	78
COc1ccc(S(=O)(=O)N(C)C[C@H]2OCCCC[C@H](C)Oc3ccc(NC(=O)Nc4ccc(F)cc4)cc3C(=O)N([C@H](C)CO)C[C@H]2C)cc1	0	-81*	44
C[C@@H]1CCCCO[C@H](CN(C)Cc2ccc3c(c2)OCO3)[C@H](C)CN([C@H](C)CO)C(=O)c2cc(NS(=O)(=O)c3ccc(Cl)cc3)ccc2O1	nt	-83*!	81
C[C@@H]1CN([C@@H](C)CO)S(=O)(=O)c2ccc(C3=CCCCC3)cc2O[C@@H]1CN(C)S(C)(=O)=O	-9	57	59
